A short description of the assay: chemical genetic growth profiling, strain panel (AID 1159580).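 Further: tested at 20 µM; growth read once vehicle control cultures reached saturation at 30 °C; 1 = growth at the plate median or of vehicle wells; lower values mean less growth of the strain.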 Particulars: growth OD.
Setting [1] is: S. cerevisiae deletion strains, locus YAL013W, strain DEP1, hits give low values.
Setting [2] is: S. cerevisiae deletion strains, locus YBR229C, strain ROT2, hits give low values.
The mark [3] stands for this setting: S. cerevisiae deletion strains, locus YDL101C, strain DUN1, hits give low values.
Setting [4] is: S. cerevisiae deletion strains, locus YDR150W, strain NUM1, hits give low values.
Where [5] appears, read: S. cerevisiae deletion strains, locus YEL061C, strain CIN8, hits give low values.
Where [6] appears, read: S. cerevisiae deletion strains, locus YGR078C, strain PAC10, hits give low values.
Setting [7] is: S. cerevisiae deletion strains, locus YHR030C, strain SLT2, hits give low values.
Where [8] appears, read: S. cerevisiae deletion strains, locus YHR087W, strain rtc3, hits give low values.
[9] abbreviates: S. cerevisiae deletion strains, locus YJR043C, strain POL32, hits give low values.
The mark [10] stands for this setting: S. cerevisiae deletion strains, locus YJR075W, strain HOC1, hits give low values.
Where [11] appears, read: S. cerevisiae deletion strains, locus YLR039C, strain RIC1, hits give low values.
Where [12] appears, read: S. cerevisiae deletion strains, locus YLR058C, strain SHM2 (second series), hits give low values.
The mark [13] stands for this setting: S. cerevisiae deletion strains, locus YLR085C, strain ARP6, hits give low values.
The mark [14] stands for this setting: S. cerevisiae deletion strains, locus YLR262C, strain YPT6, hits give low values.
The mark [15] stands for this setting: S. cerevisiae deletion strains, locus YML094W, strain GIM5, hits give low values.
Where [16] appears, read: S. cerevisiae deletion strains, locus YMR219W, strain ESC1, hits give low values.
[17] abbreviates: S. cerevisiae deletion strains, locus YMR263W, strain SAP30, hits give low values.
[18] abbreviates: S. cerevisiae deletion strains, locus YNL128W, strain TEP1, hits give low values.
Where [19] appears, read: S. cerevisiae deletion strains, locus YNL153C, strain GIM3, hits give low values.
[20] abbreviates: S. cerevisiae deletion strains, locus YNL298W, strain CLA4 (second series), hits give low values.
[21] abbreviates: S. cerevisiae deletion strains, locus YNL322C, strain KRE1, hits give low values.
The mark [22] stands for this setting: S. cerevisiae deletion strains, locus YNR030W, strain Alg12, hits give low values.
Setting [23] is: S. cerevisiae deletion strains, locus YPL055C, strain LGE1, hits give low values.
Setting [24] is: S. cerevisiae deletion strains, locus YPL241C, strain CIN2, hits give low values.
Setting [25] is: S. cerevisiae deletion strains, locus YPR135W, strain CTF4, hits give low values.
The mark [26] stands for this setting: S. cerevisiae deletion strains, locus YMR307W, strain GAS1, hits give low values.

The structures appear in SMILES notation. About 2,000 (36%) of roughly 5,500 compounds were called active. About 18% were inconclusive and are not listed. The list shows a part of the results. Unmarked numbers belong to inactive results. No stated cut-off is given here; in the data, active means normalized growth mostly below about 0.91 (no sharp cut-off); inconclusive means no clear call, values can overlap the other calls; inactive means mostly above about 0.92.

In the case of `CCC(=O)Nc1cc(F)ccc1C`, the normalized growth under setting [1] is 0.999; the normalized growth under setting [2] was 1; the normalized growth under setting [3] is 1; the normalized growth (S. cerevisiae deletion strains, locus YDL134C, strain PPH21, hits give low values) is 1; the normalized growth under setting [4] was 0.968; the normalized growth under setting [5] is 0.997. For the same compound, the normalized growth by setting is: under setting [6], 1; under setting [7], 0.985; under setting [8], 1.01; under setting [9], 0.985; under setting [10], 1; (S. cerevisiae deletion strains, locus YKL190W, strain CNB1, hits give low values) 1.01. Also, the normalized growth was 1.01 under setting [11]; 1 under setting [12]; 1.02 under setting [13]; 1.01 under setting [14]; 1.01 under setting [15]; 0.997 under setting [16]. In addition, the normalized growth runs as follows: under setting [17], 0.996; under setting [18], 0.998; under setting [19], 0.987; under setting [20], 1.01; under setting [21], 0.997; under setting [22], 1.01. The normalized growth by setting is: under setting [23], 1.09; under setting [24], 0.89; under setting [25], 0.987; (S. cerevisiae strains, strain wild type, hits give low values) 1.01.

As for `CC(C)(C)c1ccc(NC(=O)Cc2cc(F)cc(F)c2)cc1`, the normalized growth is 0.993 under setting [1]; 0.995 under setting [2]; 0.97 (S. cerevisiae deletion strains, locus YCL061C, strain MRC1, hits give low values); 1.02 under setting [3]; 0.902 under setting [4]; 0.997 under setting [5]. The normalized growth runs as follows: under setting [6], 0.979; under setting [7], 0.988; under setting [8], 0.984; (S. cerevisiae deletion strains, locus YJL187C, strain SWE1, hits give low values) 0.985; under setting [9], 1; under setting [10], 0.933. Also, the normalized growth under setting [11] is 0.939; the normalized growth under setting [12] is 0.986; the normalized growth under setting [13] is 1.26 [resistant] (active); the normalized growth under setting [14] is 0.941; the normalized growth under setting [15] is 0.994; the normalized growth under setting [16] is 0.988. Also, the normalized growth is, setting by setting: under setting [17], 1; under setting [26], 1.05; under setting [19], 0.989; under setting [20], 0.97; under setting [21], 0.985; under setting [22], 0.985. Further, the normalized growth is, setting by setting: under setting [23], 0.885; under setting [24], 0.949; under setting [25], 1.

In the case of `O=C1NCN(c2ccccc2)C12CCN(CC1COc3ccccc3O1)CC2` (stereo not drawn), the normalized growth (S. cerevisiae deletion strains, locus YAL040C, strain CLN3, hits give low values) was 1; the normalized growth (S. cerevisiae deletion strains, locus YCL061C, strain MRC1 (second series), hits give low values) is 1.01; the normalized growth (S. cerevisiae deletion strains, locus YDR363W, strain ESC2, hits give low values) was 0.998; the normalized growth (S. cerevisiae deletion strains, locus YER002W, strain NOP16, hits give low values) is 1.02; the normalized growth (S. cerevisiae deletion strains, locus YGR229C, strain SMI1, hits give low values) was 0.999; the normalized growth under setting [26] was 0.999. For the same compound, the normalized growth runs as follows: under setting [18], 1.04; (S. cerevisiae deletion strains, locus YNL175C, strain NOP13, hits give low values) 1.02; (S. cerevisiae deletion strains, locus YNL197C, strain WHI3, hits give low values) 1.02; (S. cerevisiae deletion strains, locus YNL224C, strain SQS1, hits give low values) 1; (S. cerevisiae deletion strains, locus YOR083W, strain WHI5 (second series), hits give low values) 1.04; under setting [23], 1.01.

As for `N#CCOc1ccc(Cl)cc1Cl`, the normalized growth under setting [1] was 0.99; the normalized growth under setting [2] was 0.97; the normalized growth under setting [3] was 0.976; the normalized growth under setting [4] was 0.95; the normalized growth under setting [5] was 0.99; the normalized growth under setting [6] was 0.965. The normalized growth under setting [7] is 0.95; the normalized growth under setting [8] was 0.977; the normalized growth under setting [9] is 0.975; the normalized growth under setting [10] was 0.915; the normalized growth under setting [11] is 1.07; the normalized growth under setting [12] was 0.954. The normalized growth reads like this: under setting [13], 1; under setting [14], 1.01; under setting [15], 0.983; under setting [16], 0.955; under setting [17], 0.987; under setting [26], 1.06. Further, the normalized growth under setting [19] was 0.997; the normalized growth under setting [20] was 1.02; the normalized growth under setting [21] is 0.96; the normalized growth under setting [22] was 0.997; the normalized growth (S. cerevisiae deletion strains, locus YOL006C, strain TOP1, hits give low values) is 1.06; the normalized growth under setting [23] was 1.12. Besides, the normalized growth by setting is: under setting [24], 0.985; under setting [25], 0.968.

These data come from PubChem BioAssay AID1159580 (chemical genetic matrix, 2015).
